About 79,000 compounds went through this panel and 15% of them were active in at least one assay; those are over-represented in the sample as a whole. A number with no mark means an inactive call. The source made the active and inactive calls. Rule as the data show it: active = growth inhibition above about 70%; inactive = the rest.
Experiment: NCI Yeast Anticancer Drug Screen. Data for the rad50EPP+ strain (AID 151);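 also: 0% = growth of vehicle-treated control cultures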
Settings: S. cerevisiae rad50 mutant strain, at 33.0 µM, active compounds read high
Procedure, shortened: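 Vehicle-normalised growth inhibition; rad50EPP+ yeast strain, altered in DNA damage repair, compound-treated.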

SMILES | growth inhibition
O=P(NC1CCCCC1)(OCc1ccccc1)OCc1ccccc1 | 9%
COc1oc(C(=O)NC2CCCCC2)c(-c2ccc(Cl)cc2)c1S(=O)(=O)c1ccccc1 | -5%
C[Si](C)(C)/C=C/CCNC(C#N)c1ccccc1 (stereo unspecified) | -30%
CCOc1ccc(NC(=O)C2=C(C)NC(C)=C(C(=O)Nc3ccc(OCC)cc3)C2c2cccc([N+](=O)[O-])c2)cc1 | 3%
CN(C)CCOC1(Cc2ccc(F)cc2)CCC(C(C)(C)C)CC1 (stereo unspecified) | -61%
CC(=O)Nc1ccc2c(c1)Cc1cc(N=C3C=CC(=O)O3)ccc1-2 | 99% (active)
O=C1C=C(Cl)C(=O)C(c2ccc(Cl)cc2)=C1 | 98% (active)
CNCCCNc1c2ccccc2nc2cccc([N+](=O)[O-])c12 | 97% (active)
CCCCCCCCCCCC(O)S(=O)(=O)O (stereo unspecified) | 15%
CC(C)OC(=O)c1ccc(CCc2cc(O)c(Br)cc2O)cc1 | 97% (active)
CCc1cc(O)c(Cl)c(C)c1Cl | 40%
C(=Nc1ccc(-c2cc(-c3ccccc3)nc3ccc4ccccc4c23)cc1)c1ccccc1 | 10%
CSc1nc(C)c(CCOC(C)=O)c(N=P(c2ccccc2)(c2ccccc2)c2ccccc2)n1 | 1%
CS(=O)(=O)SCc1ccc([N+](=O)[O-])cc1 | 99% (active)
COC1=C(OC)C(=O)C(Sc2ccc3ccccc3c2)=CC1=O | 95% (active)
COc1nc2c(c(=O)n1C)N=C(c1ccccc1)[C@H](C(CC(=O)c1ccccc1)c1ccccc1)C(c1ccccc1)N2 (stereo partly specified) | -17%
Cc1cc(-c2cc(C)c(O)c(C(C)(C)C)c2)cc(C(C)(C)C)c1O | -25%
Nc1cc(N)c(N=Nc2cccc3c(S(=O)(=O)O)cccc23)cc1N=Nc1cc([N+](=O)[O-])ccc1O | -4%

SMILES | growth inhibition
Nc1ccc(F)cc1S | 55%
Brc1ccccc1-c1ncc(-c2ccccc2)o1 | 38%
COc1cc(C2SCC(=O)N2c2ccc(-c3ccc(-n4c(-c5ccccc5)nc5ccccc5c4=O)cc3)cc2)ccc1O (stereo unspecified) | 27%
Nc1ncnc2c1ncn2C1OC(CO)CC1O (stereo unspecified) | -25%
COc1cc(CSc2ccc(O)cc2)cc(O)c1O | -6%
CCOC(=O)C1N=[N+](c2ccccc2)C(=O)/C1=C\n1c(=S)[nH]c2ccc([N+](=O)[O-])cc21 (stereo unspecified) | 2%
O=C(NNc1ccccc1)c1ccc(Cl)c(Cl)c1 | 33%
Cc1ccc(CC2(OCCN(C)C)CCC(C(C)(C)C)CC2)cc1 (stereo unspecified) | -2%
C[C@]12CC[C@H](O)CC1=CC[C@@H]1C2CC[C@]2(C)C(=O)NC(=O)CC12 (stereo partly specified) | 74% (active)
CCCC/C=C/C(C)(C(=O)OCC)C(=O)OCC | 9%
CCc1c(Cl)c(C)cc(O)c1Cl | 42%
O=C(/C=C(/c1ccccc1)N1CCCCC1)c1ccccc1 | 43%
CCCC(=O)Oc1ccc(/C=N/NC(N)=S)nc1 | -11%
CCc1nc2ccc(NCCN(C)C)c3c(=O)c4ccccc4n1c23 | 57%
Cc1sc2ccc3ccccc3c2[n+]1C | -25%
COc1c(O)c(C=O)c(Br)c(C=O)c1O | 95% (active)
Cc1ccc(Cl)cc1NC(=O)OCCN(C)C(=O)Nc1cc(Cl)ccc1C | -6%
Cc1nc2ccccc2nc1NNc1ccccc1 | 65%

Source: PubChem BioAssay (NCI)
